High-throughput results deposited in PubChem by National Center for Advancing Translational Sciences (NCATS).
ClpP mod = qHTS Assay for Activators of ClpP. ATP-dependent Clp protease proteolytic subunit (Bacillus subtilis (strain 168)), P80244. purified B. subtilis ClpP, FRET peptide cleavage, 20 min. Potency, µM (doses to about 57.5 µM), for inactives: top-dose activity change, negative = active. hit rate 1.9% among 340,000; active = well fitted falling curve with a large enough effect; inconclusive = small, poorly fitted or top-dose-only effect; inactive = no such curve, though single readings can be large or run the other way; note: the source files actives as falling curves though it sought activators and does not explain the sign; nearly all actives have a fitted effect of over 65% in size
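Purified B. subtilis ClpP, 10 microg/mL final in Tris/HCl pH8 with KCl, BSA, glycerol and Tween-20, cleaved an Abz/nitrotyrosine-quenched decapeptide. Fluorescence (ex 320, em 430) was read at 0 and 20 min at room temperature. Delta was normalized to 5.8 microM ADEP and DMSO/no-enzyme controls.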
TDP1 cell noCPT = qHTS for Inhibitors of human tyrosyl-DNA phosphodiesterase 1 (TDP1): qHTS in cells in absence of CPT | DT40 Tdp1-/- hTDP1 cells, no CPT, ATP luminescence, 48 h | Potency, µM (doses to about 46.2 µM), without a hit: at the top dose activity change, negative = growth inhibition, most hits filed as inhibitors | hit rate 15% among 420,000 | AID 686978, 2013; note: % is set by controls: 0 for no effect and ±100 for the full control effect; nearly all actives have a fitted effect of over 55% in size
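Stably hTDP1-transfected Tdp1-null chicken DT40 cells were treated with library compounds minus camptothecin and grown for at least 48 hr at 37 °C, after which cellular ATP was quantified by luminescence.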
DT40 TDP1 CPT = qHTS for Inhibitors of human tyrosyl-DNA phosphodiesterase 1 (TDP1): qHTS in cells in presence of CPT. chicken DT40 Tdp1-/-;hTDP1 cells + 20 nM CPT, ATP luminescence, 48 h. Potency, µM (titrated, usually from 46.2 µM), without a hit: top-dose activity change, negative = growth inhibition, hits mostly inhibitors. hit rate 12% among 420,000; note: % is set by controls: 0 for no effect and ±100 for the full control effect; nearly all actives have a fitted effect of over 55% in size
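Chicken DT40 Tdp1-/- cells complemented with human TDP1, 400 cells/well, exposed to compounds plus 20 nM camptothecin for at least 48 h at 37 C; viability read as ATP content by CellTiter-Glo luminescence.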
TDP1 inh = qHTS Assay for Inhibitors of Tyrosyl-DNA Phosphodiesterase (TDP1); AID 485290, 2010; Potency, µM (series often up to 130 µM), without a hit: at the highest dose activity change, negative = inhibition, most hits filed as inhibitors; recombinant TDP1, AlphaScreen DNA substrate cleavage; hit rate 0.28% among 350,000; Tyrosyl-DNA phosphodiesterase 1 (Homo sapiens), Q9NUW8; note: % is set by controls: 0 for no effect and ±100 for the full control effect; nearly all actives have a fitted effect of over 40% in size
Target sequence (Q9NUW8 whole entry, looked up): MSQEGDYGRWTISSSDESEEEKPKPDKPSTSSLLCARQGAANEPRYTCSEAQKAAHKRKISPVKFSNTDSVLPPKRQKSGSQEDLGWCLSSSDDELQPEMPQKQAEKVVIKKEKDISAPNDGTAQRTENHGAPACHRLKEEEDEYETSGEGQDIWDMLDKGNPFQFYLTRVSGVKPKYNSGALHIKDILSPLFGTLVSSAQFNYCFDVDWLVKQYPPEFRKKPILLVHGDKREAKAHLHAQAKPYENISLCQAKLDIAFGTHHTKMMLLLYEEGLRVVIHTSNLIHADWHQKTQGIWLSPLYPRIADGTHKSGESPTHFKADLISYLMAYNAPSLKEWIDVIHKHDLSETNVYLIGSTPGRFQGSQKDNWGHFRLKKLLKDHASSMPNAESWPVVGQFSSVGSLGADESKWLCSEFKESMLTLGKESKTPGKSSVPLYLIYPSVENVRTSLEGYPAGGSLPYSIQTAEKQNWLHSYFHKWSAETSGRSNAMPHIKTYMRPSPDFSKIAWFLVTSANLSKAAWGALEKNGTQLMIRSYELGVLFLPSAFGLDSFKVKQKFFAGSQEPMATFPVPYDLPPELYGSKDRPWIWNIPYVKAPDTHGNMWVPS
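Steps: enzyme plus compound, 15 min RT; add biotin/phosphotyrosine-FITC oligonucleotide (15 nM final), react 5 min; add donor/acceptor beads (10 ug/ml final), 10 min; read AlphaScreen. Tdp1 at 1 nM final.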
An asterisk follows results filed as active; [ ] = dose if it differs, or a comment. This is a sample that favours compounds with a hit; in the whole collection about 17% have one here. Unless noted, calls come from the whole dose curve; as a rule, active = well fitted curve in the direction sought with a large enough effect; inconclusive = small, poorly fitted or top-dose-only effect, or another doubt; inactive = no such curve, though single readings can be large; an effect the other way counts as inactive or inconclusive. Potency is the fitted concentration of half-maximal effect.

For Cc1cccc(NC(=O)CCC2CCN(C(=O)c3ccc(C)s3)CC2)c1 the results were ClpP mod 0.6%, TDP1 cell noCPT 4.11µM*, DT40 TDP1 CPT -20.3% and TDP1 inh 6.8%.
Screening COc1ccc(NC(=S)NCCc2ccccc2OC)c(OC)c1 returned ClpP mod -2.7%, TDP1 cell noCPT inconclusive, DT40 TDP1 CPT inconclusive and TDP1 inh 4.5%.
`OC[C@@H]1CN(Cc2ccc(-c3ccccc3)cc2)C[C@H](n2cnc3c(NCc4ccncc4)ncnc32)O1` gave ClpP mod -0.9%, TDP1 cell noCPT 3.26µM* and DT40 TDP1 CPT 2.91µM*.
COC(=O)[C@@]1(Cc2ccc(OC)cc2)[C@H]2c3cc(C(=O)N(C)C)n(Cc4cccc5ccccc45)c3C[C@H]2CN1C(=O)c1ccccc1 was read as TDP1 inh 14.1%.
Screening Cc1cc(Nc2cccc(Cl)c2)nc2ccc(NC(=O)Cc3cccc(C(F)(F)F)c3)cc12 returned ClpP mod 4.0%, TDP1 cell noCPT 7.31µM*, DT40 TDP1 CPT 9.2µM* and TDP1 inh 8.7%.
Screening O=C(c1cccc(S(=O)(=O)N2CCOCC2)c1)N1CCCC(C(F)(F)F)C1 (centres undefined) returned ClpP mod 0.1%, TDP1 cell noCPT -37.0%, DT40 TDP1 CPT -17.9% and TDP1 inh 3.7%[0.505 µM].
COc1cccc(N2CCN(CC(=O)Nc3ccc(S(=O)(=O)N4CCCCCC4)cc3)CC2)c1 was read as ClpP mod -2.2%, TDP1 cell noCPT 13µM*, DT40 TDP1 CPT inconclusive and TDP1 inh 2.9%.
For Fc1ccc(-c2nc(-c3c[nH]c4ccccc34)cs2)cc1 the results were ClpP mod inconclusive, TDP1 cell noCPT -17.4% and DT40 TDP1 CPT -29.7%.
For CCOC(=O)c1ccccc1S(=O)(=O)N1CCN(c2nc(-c3cccs3)nc3ccccc23)CC1 the results were ClpP mod 4.1%, TDP1 cell noCPT 11.2µM*, DT40 TDP1 CPT 11.2µM* and TDP1 inh 1.4%.
CC1=NN(c2ccc(Cl)c(C(=O)O)c2)C(=O)/C1=C\c1ccc(-c2ccc(C(=O)O)cc2)o1 was read as TDP1 cell noCPT -3.0%, DT40 TDP1 CPT -8.0% and TDP1 inh 79.4µM*.
`COc1ccc(-n2nnnc2S(=O)(=O)CC(=O)N2CCCCC2)cc1` gave ClpP mod -0.7%, TDP1 cell noCPT 1.46µM*, DT40 TDP1 CPT 2.59µM* and TDP1 inh 0.0%.
For Cc1cc(C)n2nc(SCC(=O)Nc3cccc(C(F)(F)F)c3)nc2n1 the results were ClpP mod -3.8% and TDP1 inh 1.1%.
CC1(C)CC(=O)c2cnc(NC(=O)Cc3ccc(Cl)cc3)nc2C1 was read as ClpP mod 0.9%, TDP1 cell noCPT 23.1µM*, DT40 TDP1 CPT inconclusive and TDP1 inh 2.1%.
Screening C=C[C@]1(C)C=C2C(=O)[C@@]3(O)OC(=O)[C@@]4(CCCC(C)(C)[C@H]34)[C@@]2(O)CC1 returned ClpP mod -5.6%, TDP1 cell noCPT 1.64µM* and DT40 TDP1 CPT 0.651µM*.
For Cc1ccc(CNS(=O)(=O)c2cc3[nH]c(=O)c(=O)[nH]c3cc2C)cc1 the results were ClpP mod 4.4%, TDP1 cell noCPT -5.3%, DT40 TDP1 CPT 5.9% and TDP1 inh 0.0%.
`CCCNC(=O)C1(C)CCN(Cc2ccc(OC)c3ccccc23)C1` (centres undefined) gave ClpP mod -20.0%, TDP1 cell noCPT 20.6µM* and DT40 TDP1 CPT inconclusive.
Screening CC(C)n1c(/C=C\[C@@H](O)C[C@@H](O)CC(=O)O)c(-c2ccc(F)cc2)c2ccccc21 returned TDP1 inh 9.1%[56.1 µM].
For CC[C@@H]1[C@H]2CCCC(=O)N3CC[C@@H](C[C@@H]1OC(=O)Nc1ccc4c(c1)OCO4)[C@@H]23 the results were ClpP mod -1.4%, TDP1 cell noCPT inconclusive and DT40 TDP1 CPT inconclusive.
O=C(O)c1ccccc1OCC1CCCO1 (centres undefined) was read as TDP1 cell noCPT -8.9%, DT40 TDP1 CPT -19.8% and TDP1 inh -3.8%.
Screening CN(C)c1ccc(NC(=O)CN2C(=O)CC(c3ccccc3)=Nc3ccccc32)cc1 returned ClpP mod 0.4%, TDP1 cell noCPT -20.8%, DT40 TDP1 CPT 1.7% and TDP1 inh 7.7%.
For Cc1ccccc1NC1=C/C(=N\S(=O)(=O)c2ccc(C(=O)O)cc2)c2ccccc2C1=O the results were TDP1 cell noCPT 18.4µM*, DT40 TDP1 CPT 16.4µM* and TDP1 inh 4.6%[0.0935 µM].
For COC(=O)[C@]12CCCCC=C1N(Cc1ccc(Cl)cc1Cl)C(=O)[C@H](CC(=O)NCCC(C)C)C2 the results were ClpP mod 1.7%, TDP1 cell noCPT 20.6µM* and DT40 TDP1 CPT inconclusive.
Screening CN(CCc1ccccc1)C(=O)c1ccc(NC(=O)Cc2ccc(NC(=O)C3CCN(C(=O)C4CCCC4)CC3)cc2)cc1 returned ClpP mod -3.1%, TDP1 cell noCPT 23.1µM* and DT40 TDP1 CPT 16.4µM*.
`CC(=O)NCCOc1nc(N2CCCCC2)nc(N2CCCCC2)n1` gave TDP1 cell noCPT 14.6µM*, DT40 TDP1 CPT -25.2% and TDP1 inh 2.6%.
`O=S(=O)(c1cccc(Br)c1)N1CCN(C(=S)NCC2CCCO2)CC1` (centres undefined) gave ClpP mod -2.6%, TDP1 cell noCPT -9.7%, DT40 TDP1 CPT 6.0% and TDP1 inh -1.9%.
For COc1ccc(-c2c(C(C)=O)c(C)nc3sc4c(=N)n(N)cnc4c23)cc1 the results were ClpP mod -1.4%, TDP1 cell noCPT inconclusive, DT40 TDP1 CPT 25.9µM* and TDP1 inh 3.8%.
`CC(OC(=O)C1CSC2(c3ccc(F)cc3)CCC(=O)N12)C(=O)NC(N)=O` (centres undefined) gave TDP1 cell noCPT -8.4%, DT40 TDP1 CPT 0.6% and TDP1 inh 2.5%.
`CCN(CC)CCCNC(=O)c1cc(-c2ccc(Cl)c(Cl)c2)on1` gave ClpP mod -1.0%, TDP1 cell noCPT 23.1µM*, DT40 TDP1 CPT 20.6µM* and TDP1 inh -2.0%.
Screening CSCC[C@H](NC(=O)[C@H](CC(C)C)NC(=O)[C@@H]1CCCN1C(=O)[C@H](Cc1ccccc1)NC(=O)[C@H](Cc1ccccc1)NC(=O)[C@H](CCC(N)=O)NC(=O)[C@H](CCC(N)=O)NC(=O)[C@@H]1CCCN1C(=O)[C@H](CCCCN)NC(=O)[C@@H]1CCCN1C(=O)[C@@H](N)CCCN=C(N)N)C(N)=O returned TDP1 inh 4.9%.
`CCCCNC(=O)C[C@@H]1C[C@@]2(C(=O)OCC)CCCC=C2N(Cc2ccc3c(c2)OCO3)C1=O` gave ClpP mod 3.0%, TDP1 cell noCPT 20.6µM* and DT40 TDP1 CPT inconclusive.
Screening CSCCC(NS(=O)(=O)c1ccc(Cl)cc1)C(=O)OCc1c(Cl)cccc1Cl (centres undefined) returned ClpP mod -1.8%, TDP1 cell noCPT 20.6µM*, DT40 TDP1 CPT inconclusive and TDP1 inh 2.8%.
